According to PubChem BioAssay (EPA / NIEHS):
Results filed as inconclusive are left out. Active and inactive are the calls of the source. Rule for the calls: active = hit-call score of the fitted dose curve at least 0.9, where 1 is the maximum; inconclusive = response in the unintended direction; inactive = score below 0.9.

Columns and labels:
[1] = target: human AKT serine/threonine Kinase 2 (AKT2), AKT2 (gene 208) (UniProt P31751); experiment: NVS_ENZ_hAKT2: NovaScreen (NVS) Enzymatic Assay for human AKT serine/threonine Kinase 2 (AKT2) (AID 2283141)
In short: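 Cell-free fluorescence/electrophoretic mobility shift readout of recombinant human AKT2 activity, 1 h after chemical dosing. Duplicate primary screen at 25 uM, then singleton concentration-response up to 50 uM; loss of signal versus DMSO baseline.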

[2] = target: human Dual Specificity Protein Phosphatase 3 (DUSP3), DUSP3 (gene 1845) (UniProt P51452); experiment: NVS_ENZ_hDUSP3: NovaScreen (NVS) Enzymatic Assay for human Dual Specificity Protein Phosphatase 3 (DUSP3) (AID 2283152);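 note: phosphatase activity of recombinant human DUSP3 on a fluorogenic substrate without cells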
In short: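 Cell-free fluorescence-intensity enzyme activity assay with recombinant protein and substrate; loss of signal fitted relative to DMSO baseline. Primary screen in duplicate at 25 uM, actives then run in concentration series; measured 0 h after dosing.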

[3] = target: human Aurora Kinase A - serine/threonine-protein Kinase 6 (AurA), AURKA (gene 6790) (UniProt O14965); experiment: NVS_ENZ_hAurA: NovaScreen (NVS) Enzymatic Assay for human Aurora Kinase A - serine/threonine-protein Kinase 6 (AurA) (AID 2283142)
In short: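 Recombinant human AurA activity read by fluorescence after mobility-shift separation of product from substrate; 1 hour incubation. Chemicals first run in duplicate at 25 uM, then concentration series to 50 uM if over threshold; fitted relative to DMSO.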

CDK2 (gene 1017) = CDK2 (gene 1017) (UniProt P24941); experiment: NVS_ENZ_hCDK2: NovaScreen (NVS) Enzymatic Assay for human Cyclin-Cependent Kinase 2 (CDK2) (AID 2283144)
In short: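 Compounds screened in duplicate at 25 uM, then in singleton concentration-response to a maximum of 50 uM, against recombinant CDK2; kinase activity read 1 hr after dosing by fluorescence with mobility-shift separation of substrate and product.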

[4] = target: human Colony Stimulating Factor 1 Receptor (CSF1R), CSF1R (gene 1436) (UniProt P07333); experiment: NVS_ENZ_hCSF1R: NovaScreen (NVS) Enzymatic Assay for human Colony Stimulating Factor 1 Receptor (CSF1R) (AID 2283150)
In short: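 Compounds screened in duplicate at 25 uM, then concentration-response (top 50 uM) for those passing threshold such as 30% inhibition; recombinant CSF1R activity measured 1 h post-dosing via fluorescent substrate/product mobility-shift separation, loss of signal versus DMSO.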

[5] = target: human Epidermal Growth Factor Receptor (EGFR), EGFR (gene 1956) (UniProt P00533); experiment: NVS_ENZ_hEGFR: NovaScreen (NVS) Enzymatic Assay for human Epidermal Growth Factor Receptor (EGFR) (AID 2283151)
In short: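 Cell-free kinase assay, fluorescence plus electrophoretic mobility shift separating substrate and product, read 1 hour after dosing; loss of signal vs DMSO. Duplicate screen at 25 uM, then concentration-response to 50 uM.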

[6] = target: human Esterase Plasma (ES), BCHE (gene 590) (UniProt P06276); experiment: NVS_ENZ_hES: NovaScreen (NVS) Enzymatic Assay for human Esterase Plasma (ES) (AID 2283157)
In short: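 Human plasma-derived enzyme, cell-free, colorimetric readout at 0.25 h. Primary screen 25 uM in duplicate; hits (e.g. ≥30% inhibition) rerun singleton up to 50 uM. DMSO = negative control/baseline.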

[7] = target: human Ephrin type-A Receptor 1 (EphA1), EPHA1 (gene 2041) (UniProt P21709); experiment: NVS_ENZ_hEphA1: NovaScreen (NVS) Enzymatic Assay for human Ephrin type-A Receptor 1 (EphA1) (AID 2283158);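 note: activity is signal loss versus DMSO meaning EphA1 kinase inhibition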
In short: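 Biochemical kinase assay run cell-free; 1 h incubation; readout is fluorescence with mobility-shift separation of product. Concentration-response up to 50 uM for actives from a 25 uM screen.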

[8] = target: human Fibroblast Growth Factor Receptor 1 (FGFR1), FGFR1 (gene 2260) (UniProt P11362); experiment: NVS_ENZ_hFGFR1: NovaScreen (NVS) Enzymatic Assay for human Fibroblast Growth Factor Receptor 1 (FGFR1) (AID 2283159);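 for AC50: hits lower the signal so potencies describe inhibitors of the kinase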
In short: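 Cell-free recombinant kinase with fluorescent substrate, product separated by electrophoretic mobility shift; read 1 hour after dosing, loss of signal relative to DMSO. Initial screen in duplicate at 25 uM, actives followed in concentration series.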

[9] = target: human FYN Proto-Oncogene, Src family Tyrosine Kinase (Fyn), FYN (gene 2534) (UniProt P06241); experiment: NVS_ENZ_hFyn: NovaScreen (NVS) Enzymatic Assay for human FYN Proto-Oncogene, Src family Tyrosine Kinase (Fyn) (AID 2283161)
In short: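 Cell-free kinase activity read by fluorescence after mobility-shift separation of substrate and product, 1 h post-dose. Initial single concentration 25 uM in duplicate, then concentration-response follow-up; DMSO baseline.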

[10] = target: Histone deacetylase 3 (Homo sapiens) (UniProt O15379); experiment: NVS_ENZ_hHDAC3: NovaScreen (NVS) Enzymatic Assay for human Histone Deacetylase 3 (HDAC3) (AID 2283163)
In short: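 Cell-free enzyme format: loss of fluorescent product after mobility-shift separation, 1 h incubation, recombinant human HDAC3. Single 25 uM duplicate screen first, then concentration series to a 50 uM top for hits; DMSO as baseline.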

[11] = target: Protein deacetylase HDAC6 (Homo sapiens) (UniProt Q9UBN7); experiment: NVS_ENZ_hHDAC6: NovaScreen (NVS) Enzymatic Assay for human Histone Deacetylase 6 (HDAC6) (AID 2283164)
In short: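 Concentration-response runs up to 50 uM followed a duplicate 25 uM single-point screen. Deacetylase activity of recombinant human HDAC6 read by fluorescence after 1 h, with mobility-shift separation of substrate and product; DMSO as baseline.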

[12] = target: Glycogen synthase kinase-3 beta (Homo sapiens) (UniProt P49841); experiment: NVS_ENZ_hGSK3b: NovaScreen (NVS) Enzymatic Assay for human Glycogen Synthase Kinase-3 beta (GSK3b) (AID 2283165)
In short: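 Recombinant enzyme with specific fluorescent substrate, 1 h, product separated by electrophoretic mobility shift. Primary duplicate screen at 25 uM; actives (e.g. 30% inhibition) followed in singleton concentration-response to 50 uM. Signal loss fitted versus DMSO.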

[13] = target: human Casein Kinase 1-delta (CK1D), CSNK1D (gene 1453) (UniProt P48730); experiment: NVS_ENZ_hCK1D: NovaScreen (NVS) Enzymatic Assay for human Casein Kinase 1-delta (CK1D) (AID 2283148)
In short: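 Recombinant human CK1-delta, cell-free; fluorescent substrate with electrophoretic mobility-shift separation of product, read 1 h after dosing. Single 25 uM duplicate screen, then concentration-response up to 50 uM; loss of signal vs DMSO.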

[14] = target: human Ephrin type-A Receptor 2 (EphA2), EPHA2 (gene 1969) (UniProt P29317); experiment: NVS_ENZ_hEphA2: NovaScreen (NVS) Enzymatic Assay for human Ephrin type-A Receptor 2 (EphA2) (AID 2283155)
In short: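 Enzyme activity of recombinant EphA2 read by fluorescence after mobility-shift separation, 1 h after dosing. Chemicals first tested at 25 uM (duplicate); those passing threshold run as concentration series, top 50 uM, single replicate, relative to DMSO.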

[15] = target: human Caspase 8 (CASP8), CASP8 (gene 841) (UniProt Q14790); experiment: NVS_ENZ_hCASP8: NovaScreen (NVS) Enzymatic Assay for human Caspase 8 (CASP8) (AID 2283146)
In short: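 The primary screen tested compounds in duplicate at a single 25 uM concentration, with actives followed up in concentration series. Activity of recombinant (E. coli) protease was measured by fluorescence 1 h post-dose, as signal loss against DMSO.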

[16] = target: human IkappaB Kinase alpha (IKKa), CHUK (gene 1147) (UniProt O15111); experiment: NVS_ENZ_hIKKa: NovaScreen (NVS) Enzymatic Assay for human IkappaB Kinase alpha (IKKa) (AID 2283167)
In short: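 Compounds first run in duplicate at 25 uM, those meeting threshold (e.g. 30% inhibition) retested to maximum 50 uM. Enzyme activity of recombinant IKKa measured by fluorescence with electrophoretic mobility shift separation, 1 hour post-dosing, DMSO baseline.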

[17] = target: human Elastase, ELANE (gene 1991) (UniProt P08246); experiment: NVS_ENZ_hElastase: NovaScreen (NVS) Enzymatic Assay for human Elastase (AID 2283153)
In short: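 Concentration-response to 50 uM max, run singly for chemicals passing a threshold (e.g., 30% inhibition) in a duplicate 25 uM single-point screen. Neutrophil-derived human elastase, absorbance read-out of enzyme activity at 1.5 h; DMSO baseline.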

[18] = target: human Ephrin type-B Receptor 2 (EphB2), EPHB2 (gene 2048) (UniProt P29323); experiment: NVS_ENZ_hEphB2: NovaScreen (NVS) Enzymatic Assay for human Ephrin type-B Receptor 2 (EphB2) (AID 2283156)
In short: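 Compounds were first tested in duplicate at 25 uM, with hits rerun singly in concentration series up to 50 uM. Enzyme activity on fluorescent substrate was read at 1 h by mobility-shift separation, scored as signal loss relative to DMSO.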

[19] = target: human Ephrin type-B Receptor 1 (EphB1), EPHB1 (gene 2047) (UniProt P54762); experiment: NVS_ENZ_hEphB1: NovaScreen (NVS) Enzymatic Assay for human Ephrin type-B Receptor 1 (EphB1) (AID 2283154)
In short: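 Recombinant EphB1 activity read by fluorescence after mobility-shift separation of product from substrate, 1 h post-dosing. Compounds screened in duplicate at 25 uM; inhibition scored as signal loss relative to DMSO.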

human Caspase 8 (CASP8), CASP8 (gene 841), sequence (Q14790 whole entry, looked up): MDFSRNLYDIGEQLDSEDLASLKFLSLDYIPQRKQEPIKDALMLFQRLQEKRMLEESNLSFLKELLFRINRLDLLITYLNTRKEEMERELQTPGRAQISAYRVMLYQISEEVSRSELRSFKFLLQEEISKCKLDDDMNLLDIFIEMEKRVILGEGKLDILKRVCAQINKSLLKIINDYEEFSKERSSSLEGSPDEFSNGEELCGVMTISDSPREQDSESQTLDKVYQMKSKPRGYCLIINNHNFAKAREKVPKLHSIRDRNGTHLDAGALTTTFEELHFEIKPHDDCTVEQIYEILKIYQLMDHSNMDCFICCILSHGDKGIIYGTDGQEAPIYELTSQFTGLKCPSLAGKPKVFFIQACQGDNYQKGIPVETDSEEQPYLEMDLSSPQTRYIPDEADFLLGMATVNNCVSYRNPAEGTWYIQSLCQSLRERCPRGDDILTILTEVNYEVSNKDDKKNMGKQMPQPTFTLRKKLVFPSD
Glycogen synthase kinase-3 beta (Homo sapiens), sequence (P49841 whole entry, looked up): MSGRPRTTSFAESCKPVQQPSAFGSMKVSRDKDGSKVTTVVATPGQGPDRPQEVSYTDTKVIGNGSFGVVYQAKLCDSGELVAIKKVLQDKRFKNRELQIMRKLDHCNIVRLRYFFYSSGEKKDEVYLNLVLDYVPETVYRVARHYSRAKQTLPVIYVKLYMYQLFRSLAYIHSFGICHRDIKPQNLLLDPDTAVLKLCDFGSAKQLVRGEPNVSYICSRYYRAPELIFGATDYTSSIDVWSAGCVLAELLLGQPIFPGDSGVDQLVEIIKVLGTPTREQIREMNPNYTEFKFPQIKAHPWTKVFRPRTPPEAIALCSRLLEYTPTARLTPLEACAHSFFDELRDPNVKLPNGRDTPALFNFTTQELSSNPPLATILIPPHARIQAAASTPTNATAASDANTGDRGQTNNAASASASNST
human AKT serine/threonine Kinase 2 (AKT2), AKT2 (gene 208), sequence (P31751 whole entry, looked up): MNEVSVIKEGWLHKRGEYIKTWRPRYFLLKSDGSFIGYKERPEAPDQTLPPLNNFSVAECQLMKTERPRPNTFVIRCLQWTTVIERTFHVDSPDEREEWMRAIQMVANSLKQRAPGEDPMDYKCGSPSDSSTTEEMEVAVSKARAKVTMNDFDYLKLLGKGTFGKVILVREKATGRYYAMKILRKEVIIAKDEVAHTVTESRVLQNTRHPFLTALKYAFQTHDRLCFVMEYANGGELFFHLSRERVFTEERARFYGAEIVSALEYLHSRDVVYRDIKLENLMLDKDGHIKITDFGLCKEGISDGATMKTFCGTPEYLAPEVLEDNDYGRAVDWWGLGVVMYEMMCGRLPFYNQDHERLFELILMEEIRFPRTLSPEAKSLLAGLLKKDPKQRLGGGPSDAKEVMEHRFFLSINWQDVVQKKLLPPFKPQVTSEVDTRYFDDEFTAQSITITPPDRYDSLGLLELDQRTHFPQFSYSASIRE
human Ephrin type-A Receptor 1 (EphA1), EPHA1 (gene 2041), sequence (P21709 whole entry, looked up): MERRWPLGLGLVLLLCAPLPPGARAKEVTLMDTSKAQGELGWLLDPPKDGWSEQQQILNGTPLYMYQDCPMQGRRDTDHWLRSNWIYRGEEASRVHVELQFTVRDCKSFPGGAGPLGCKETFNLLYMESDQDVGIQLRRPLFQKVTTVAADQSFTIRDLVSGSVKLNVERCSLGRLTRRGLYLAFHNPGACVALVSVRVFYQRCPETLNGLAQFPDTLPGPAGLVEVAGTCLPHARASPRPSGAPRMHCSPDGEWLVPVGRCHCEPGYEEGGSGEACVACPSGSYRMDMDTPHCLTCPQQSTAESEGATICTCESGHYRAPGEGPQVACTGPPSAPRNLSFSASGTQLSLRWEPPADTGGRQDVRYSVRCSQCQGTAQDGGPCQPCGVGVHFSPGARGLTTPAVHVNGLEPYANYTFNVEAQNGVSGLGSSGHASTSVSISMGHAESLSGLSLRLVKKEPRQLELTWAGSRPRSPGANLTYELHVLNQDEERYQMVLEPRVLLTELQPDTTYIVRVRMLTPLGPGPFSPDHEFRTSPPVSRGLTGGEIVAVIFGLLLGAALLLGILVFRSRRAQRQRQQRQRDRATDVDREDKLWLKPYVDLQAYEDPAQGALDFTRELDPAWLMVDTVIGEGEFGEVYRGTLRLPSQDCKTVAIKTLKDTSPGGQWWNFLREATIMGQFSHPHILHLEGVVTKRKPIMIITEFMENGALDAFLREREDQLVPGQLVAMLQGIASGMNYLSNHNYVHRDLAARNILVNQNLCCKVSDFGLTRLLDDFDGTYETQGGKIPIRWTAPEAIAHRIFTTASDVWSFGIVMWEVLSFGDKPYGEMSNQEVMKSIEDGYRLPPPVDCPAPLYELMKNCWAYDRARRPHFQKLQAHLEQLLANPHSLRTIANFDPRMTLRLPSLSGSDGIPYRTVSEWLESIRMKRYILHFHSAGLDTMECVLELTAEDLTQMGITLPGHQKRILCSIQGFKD
Protein deacetylase HDAC6 (Homo sapiens), sequence (Q9UBN7 whole entry, looked up): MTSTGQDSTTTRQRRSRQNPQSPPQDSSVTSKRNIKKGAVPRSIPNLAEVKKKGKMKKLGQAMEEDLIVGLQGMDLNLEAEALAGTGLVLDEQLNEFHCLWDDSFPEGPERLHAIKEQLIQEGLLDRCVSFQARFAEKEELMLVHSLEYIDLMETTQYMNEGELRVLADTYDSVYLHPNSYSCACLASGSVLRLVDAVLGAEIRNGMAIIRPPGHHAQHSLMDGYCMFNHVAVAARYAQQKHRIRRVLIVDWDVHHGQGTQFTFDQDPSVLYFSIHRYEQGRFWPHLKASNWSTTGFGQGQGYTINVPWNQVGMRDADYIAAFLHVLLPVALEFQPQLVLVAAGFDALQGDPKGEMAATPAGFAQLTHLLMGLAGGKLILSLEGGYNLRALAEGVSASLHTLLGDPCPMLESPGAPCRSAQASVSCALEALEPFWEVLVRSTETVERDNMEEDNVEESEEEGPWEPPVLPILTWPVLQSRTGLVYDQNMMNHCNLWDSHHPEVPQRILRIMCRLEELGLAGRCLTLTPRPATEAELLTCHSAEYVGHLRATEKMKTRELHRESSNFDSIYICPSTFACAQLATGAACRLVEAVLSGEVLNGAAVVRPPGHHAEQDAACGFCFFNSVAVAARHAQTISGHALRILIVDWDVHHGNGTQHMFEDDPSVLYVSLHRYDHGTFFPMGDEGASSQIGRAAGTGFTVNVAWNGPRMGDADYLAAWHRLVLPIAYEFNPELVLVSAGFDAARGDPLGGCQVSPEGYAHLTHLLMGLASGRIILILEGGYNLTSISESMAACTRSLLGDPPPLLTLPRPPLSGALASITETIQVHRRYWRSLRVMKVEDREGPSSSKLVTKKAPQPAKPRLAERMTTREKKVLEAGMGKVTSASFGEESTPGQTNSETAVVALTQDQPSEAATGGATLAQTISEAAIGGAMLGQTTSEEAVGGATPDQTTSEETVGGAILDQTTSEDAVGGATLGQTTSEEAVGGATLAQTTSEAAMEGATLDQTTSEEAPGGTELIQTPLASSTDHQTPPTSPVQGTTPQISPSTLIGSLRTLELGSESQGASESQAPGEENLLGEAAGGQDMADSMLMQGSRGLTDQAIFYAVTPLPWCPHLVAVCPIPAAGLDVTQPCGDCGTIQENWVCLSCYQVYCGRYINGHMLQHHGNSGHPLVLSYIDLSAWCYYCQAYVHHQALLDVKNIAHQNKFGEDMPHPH
human Aurora Kinase A - serine/threonine-protein Kinase 6 (AurA), AURKA (gene 6790), sequence (O14965 whole entry, looked up): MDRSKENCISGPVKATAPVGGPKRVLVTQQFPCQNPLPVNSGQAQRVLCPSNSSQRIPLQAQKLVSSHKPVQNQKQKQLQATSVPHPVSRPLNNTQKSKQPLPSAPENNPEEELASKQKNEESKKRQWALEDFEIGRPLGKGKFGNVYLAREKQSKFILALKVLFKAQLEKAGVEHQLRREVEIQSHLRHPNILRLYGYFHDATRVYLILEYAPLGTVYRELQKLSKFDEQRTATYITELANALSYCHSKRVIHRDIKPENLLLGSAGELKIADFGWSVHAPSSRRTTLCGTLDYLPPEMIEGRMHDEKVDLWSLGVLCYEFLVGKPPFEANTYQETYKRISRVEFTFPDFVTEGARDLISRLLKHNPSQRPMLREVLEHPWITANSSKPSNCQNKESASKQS
human Colony Stimulating Factor 1 Receptor (CSF1R), CSF1R (gene 1436), sequence (P07333 whole entry, looked up): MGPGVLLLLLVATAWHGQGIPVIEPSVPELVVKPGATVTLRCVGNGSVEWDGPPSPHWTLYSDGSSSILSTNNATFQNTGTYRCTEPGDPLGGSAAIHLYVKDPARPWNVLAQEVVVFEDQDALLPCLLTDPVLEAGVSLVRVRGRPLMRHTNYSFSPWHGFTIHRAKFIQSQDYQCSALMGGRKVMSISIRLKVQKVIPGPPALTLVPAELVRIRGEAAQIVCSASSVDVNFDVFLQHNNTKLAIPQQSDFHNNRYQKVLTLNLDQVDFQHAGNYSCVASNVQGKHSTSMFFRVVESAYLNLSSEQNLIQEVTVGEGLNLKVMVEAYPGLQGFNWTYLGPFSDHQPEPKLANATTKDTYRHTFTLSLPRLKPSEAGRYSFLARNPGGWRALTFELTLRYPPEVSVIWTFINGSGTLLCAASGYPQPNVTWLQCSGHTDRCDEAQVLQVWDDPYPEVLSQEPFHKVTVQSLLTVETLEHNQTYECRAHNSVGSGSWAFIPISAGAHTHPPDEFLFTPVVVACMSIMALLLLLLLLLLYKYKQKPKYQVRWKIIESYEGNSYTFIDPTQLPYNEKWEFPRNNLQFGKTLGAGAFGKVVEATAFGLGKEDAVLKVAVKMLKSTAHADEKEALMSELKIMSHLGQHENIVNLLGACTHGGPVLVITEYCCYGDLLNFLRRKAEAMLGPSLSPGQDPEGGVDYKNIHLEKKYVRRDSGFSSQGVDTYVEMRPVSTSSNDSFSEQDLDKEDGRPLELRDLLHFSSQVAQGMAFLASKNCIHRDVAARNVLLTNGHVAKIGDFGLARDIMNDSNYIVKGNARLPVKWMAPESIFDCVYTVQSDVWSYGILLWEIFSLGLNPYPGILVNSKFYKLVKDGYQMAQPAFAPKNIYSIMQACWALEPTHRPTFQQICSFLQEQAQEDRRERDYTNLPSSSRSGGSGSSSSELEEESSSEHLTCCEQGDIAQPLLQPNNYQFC

## N#Cc1ccc(N(CC(N)=O)CC(F)(F)F)cc1C(F)(F)F
[1]
  outcome: inactive

## CCCCCCCCOC(=O)c1ccccc1C(=O)OCCCCCCCC
[2]
  outcome: inactive

## CC1=C2C[C@H]3[C@@H](CC=C4C[C@@H](O)CC[C@@]43C)[C@@H]2CC[C@]12O[C@@H]1C[C@H](C)CN[C@H]1[C@H]2C
[1]
  AC50: 12.5 µM (active)
[3]
  outcome: inactive
CDK2 (gene 1017)
  outcome: inactive
[4]
  outcome: inactive
[5]
  outcome: inactive
[6]
  AC50: 12.5 µM (active)
[7]
  outcome: inactive
[8]
  AC50: 21.1 µM (active)
[9]
  outcome: inactive
[10]
  outcome: inactive
[11]
  outcome: inactive
[12]
  outcome: inactive

## O=C(NC(=O)c1c(F)cccc1F)Nc1cc(Cl)c(OC(F)(F)C(F)F)c(Cl)c1
[13]
  outcome: inactive
[14]
  outcome: inactive
[7]
  outcome: inactive

## CCCCCCCCCc1ccc(O)cc1
[2]
  AC50: 13.2 µM (active)
[7]
  outcome: inactive

## CCNc1nc(NC(C)C)nc(SC)n1
[13]
  AC50: 16.3 µM (active)

## CCC(C)c1cc([N+](=O)[O-])cc([N+](=O)[O-])c1O (configuration not stated)
[15]
  outcome: inactive
[13]
  outcome: inactive
[8]
  outcome: inactive

## C1CC2OC2CC1C1CO1 (configuration not stated)
[4]
  outcome: inactive
[12]
  outcome: inactive

## O=C(O)C(F)(F)C(F)(F)C(F)(F)C(F)(F)C(F)(F)F
CDK2 (gene 1017)
  outcome: inactive
[5]
  outcome: inactive
[10]
  outcome: inactive

## CCCCCCOC(=O)c1ccccc1C(=O)OCCCCCC
[1]
  outcome: inactive
[8]
  outcome: inactive

## O=C(O)C(F)(F)C(F)(F)C(F)(F)C(F)(F)C(F)(F)C(F)(F)C(F)(F)C(F)(F)F
[3]
  AC50: 13.1 µM (active)
[13]
  outcome: inactive
[4]
  outcome: inactive
[5]
  outcome: inactive
[7]
  outcome: inactive
[8]
  outcome: inactive
[9]
  outcome: inactive
[12]
  outcome: inactive
[16]
  outcome: inactive

## CC(C)C(=O)OCC(C)(C)C(OC(=O)C(C)C)C(C)C (configuration not stated)
[3]
  outcome: inactive
[12]
  outcome: inactive

## O=S(=O)(O)C(F)(F)C(F)(F)C(F)(F)C(F)(F)C(F)(F)C(F)(F)F
[1]
  outcome: inactive
[4]
  outcome: inactive
[8]
  outcome: inactive
[11]
  outcome: inactive
[16]
  outcome: inactive

## Cc1cccc(C)c1N
[13]
  outcome: inactive

## ClC1=C(Cl)[C@]2(Cl)[C@@H]3[C@@H]4C[C@@H]([C@H]5O[C@@H]45)[C@@H]3[C@@]1(Cl)C2(Cl)Cl
[15]
  outcome: inactive
[4]
  outcome: inactive
[2]
  AC50: 46.6 µM (active)
[17]
  AC50: 37.5 µM (active)

## O=NN(c1ccccc1)c1ccccc1
[13]
  outcome: inactive

## CCCN(CCC)N=O
[3]
  outcome: inactive
CDK2 (gene 1017)
  outcome: inactive
[13]
  outcome: inactive
[4]
  outcome: inactive
[6]
  outcome: inactive
[12]
  outcome: inactive

## CCCCCCCCCC[N+](C)(C)CCCCCCCCCC
[2]
  AC50: 26.3 µM (active)
[6]
  AC50: 25 µM (active)
[7]
  AC50: 19.7 µM (active)

## Cc1cc2c3c(c1)C(c1ccccc1)=N[C@@H](NC(=O)c1ccncc1)C(=O)N3CC2
[3]
  outcome: inactive
[8]
  outcome: inactive

## Oc1ccc(C(c2ccc(O)cc2)(C(F)(F)F)C(F)(F)F)cc1
[13]
  outcome: inactive
[4]
  outcome: inactive
[18]
  outcome: inactive
[9]
  outcome: inactive

## CO/C=C(/C(=O)OC)c1ccccc1COc1cccc(C(F)(F)F)n1
[15]
  outcome: inactive

## O=C(O)C(F)(F)C(F)(F)C(F)(F)C(F)(F)C(F)(F)C(F)(F)C(F)(F)C(F)(F)C(F)(F)F
[2]
  AC50: 13 µM (active)

## NS(=O)(=O)C(F)(F)C(F)(F)C(F)(F)C(F)(F)C(F)(F)C(F)(F)C(F)(F)C(F)(F)F
[17]
  outcome: inactive

## CN(C)c1nc(=O)n(C2CCCCC2)c(=O)n1C
[19]
  outcome: inactive

## Cc1ccccc1CO[C@@H]1C[C@@]2(C(C)C)CC[C@]1(C)O2
[19]
  outcome: inactive
[6]
  AC50: 9.07 µM (active)

## O=C(N[C@H]1CN2CCC1CC2)c1cc2ccoc2cn1
[6]
  outcome: inactive

## Cc1cccc([N+](=O)[O-])c1
[7]
  outcome: inactive

## c1cc2ccc3cccc4ccc(c1)c2c34
[11]
  outcome: inactive

## CCOCCOC(C)=O
[11]
  outcome: inactive
